VACV Venus inh = vaccinia inhibition (Venus reporter) | 330,000 tested, 0.46% active | Potency, µM (top dose mostly 36.5 µM), for inactives: at the top dose activity change, negative = inhibition, hits mostly inhibitors | Vaccinia virus Venus reporter expression, fluorescence; calls by dose curve; tested in A549 cells; note: potency is the fitted concentration of half-maximal effect; % is set by controls: 0 for no effect and ±100 for the full control effect; nearly all actives have a fitted effect of over 30% in size
VACV mCherry inh = vaccinia inhibition (mCherry reporter). AID 720579. Vaccinia virus mCherry reporter infection, fluorescence. Potency, µM (doses to about 36.5 µM), inactives show top-dose activity change, negative = inhibition, hits mostly inhibitors. 310,000 tested, 0.63% active; calls by dose curve; tested in A549 cells; note: potency is the fitted concentration of half-maximal effect; % is set by controls: 0 for no effect and ±100 for the full control effect; nearly all actives have a fitted effect of over 35% in size
LASV entry inh = Lassa virus entry inhibition; 300,000 tested, 1.2% active; Lassa virus pseudotype entry inhibition, cell reporter; Potency, µM (titrated, usually from 37.9 µM), without a hit: at the top dose activity change, negative = inhibition, hits mostly inhibitors; calls by dose curve; tested in HEK293 cells; note: potency is the fitted concentration of half-maximal effect; % is set by controls: 0 for no effect and ±100 for the full control effect; nearly all actives have a fitted effect of over 50% in size
Marburg entry inh = blocks Marburg virus binding to or entry into cells; Marburg virus pseudotyped entry inhibition, cell reporter; 300,000 tested, 1.8% active; AID 540276; Potency, µM (highest dose often 37.8 µM), without a hit: top-dose activity change, negative = inhibition, usual class: inhibitors; calls by dose curve; tested in HEK293 cells; note: potency is the fitted concentration of half-maximal effect; % is set by controls: 0 for no effect and ±100 for the full control effect
Shiga inhibitor = inhibitors of Shiga toxin in Vero cells | Vero cells, Shiga toxin protein synthesis inhibition reporter | inhibition, % at 38.7 µM | 290,000 tested, 9.2% active | AID 2315; in the data active = inhibition mostly above about 28%, no sharp cut-off; inactive = mostly below about 43%; note: 0% is about no effect
CHX counter = counter-screen hit for Shiga toxin inhibitors, cycloheximide. cell reporter, cycloheximide protein synthesis inhibition counterscreen. max response, %. 300,000 tested, 12% active. AID 2314; in the data active = max response mostly above about 13%, no sharp cut-off; inactive = mostly below about 14%; note: read at 38.3 µM for the half of the compounds with a filed dose; 0% is about no effect
* hit, by the source's call; [ ] = another dose, or the depositor's remark. This excerpt belongs to a sample that is enriched for hits.

Screening Cc1cc(NC(=O)c2ccc([N+](=O)[O-])cc2Cl)no1 returned Shiga inhibitor 70* and CHX counter 43*.
For Nc1cc(OC(=O)c2ccc(F)cc2)nn1S(=O)(=O)c1ccc(F)cc1 the results were VACV Venus inh -17%, VACV mCherry inh -24%, LASV entry inh 2µM*, Marburg entry inh -7%[46.1 µM], Shiga inhibitor -3 and CHX counter -3.
`Cc1cccc(NC(=O)CSc2cccc3cccnc23)c1` gave Shiga inhibitor 31 and CHX counter 14*.
For Cc1ccc(NC(=O)c2ccc(CNS(=O)(=O)c3ccc4c(c3)C(C)(C)C(=O)N4C)cc2)cc1C the results were VACV Venus inh -24%, VACV mCherry inh -27% and LASV entry inh inconclusive.
For C=CCSc1nnc(C2CCCN(Cc3ccccc3O)C2)n1C (configuration not stated) the results were VACV Venus inh -18% and VACV mCherry inh inactive.
For CCCCc1cc(=O)oc2cc(OS(C)(=O)=O)ccc12 the results were VACV Venus inh -5%, VACV mCherry inh -23%, LASV entry inh inconclusive, Marburg entry inh 10%, Shiga inhibitor -33 and CHX counter 20*.
For COc1ccc2nccc(/C=C/c3ccc(N(C)C)cc3)c2c1 the results were VACV Venus inh -9% and VACV mCherry inh -13%.
Cc1ccc(/C=C/C(=O)NCc2cccs2)cc1 was read as VACV Venus inh -5%, VACV mCherry inh -10%, LASV entry inh 2µM*, Marburg entry inh -2%, Shiga inhibitor 139* and CHX counter 66*.
Screening O=C(Nc1ccc(F)cc1)Nc1ccc(Cl)cn1 returned VACV Venus inh inconclusive, VACV mCherry inh -29%, LASV entry inh 24%[14.3 µM], Marburg entry inh inconclusive, Shiga inhibitor 62* and CHX counter 23*.
Screening COCCn1c(=O)[nH]c(=O)c2c1nc(-c1ccc(-c3ccc(Cl)cc3[N+](=O)[O-])o1)n2Cc1ccccc1 returned VACV Venus inh inconclusive, VACV mCherry inh inconclusive, LASV entry inh 10µM*, Marburg entry inh inconclusive, Shiga inhibitor -3 and CHX counter -2.
Screening Cc1cccc(C)c1N(CC(=O)NC1CCCCC1)C(=O)c1csnn1 returned VACV Venus inh -7%, VACV mCherry inh inactive, LASV entry inh 2%, Marburg entry inh -5%[46.1 µM], Shiga inhibitor -24 and CHX counter 8.
Screening CCOc1ccc(C(=O)CSc2nnc3ccccn23)cc1 returned VACV Venus inh -6%, VACV mCherry inh inactive, LASV entry inh inconclusive, Marburg entry inh 4%, Shiga inhibitor 58* and CHX counter 34*.
Screening COc1ccc(NC(=O)Cn2cc(C(=O)c3ccccc3OC)c(=O)c3ccc(C)nc32)cc1OC returned VACV Venus inh -10%, VACV mCherry inh -12% and LASV entry inh 27%[46.1 µM].
`Cc1noc(-c2ccc(-c3noc(-c4cccc(Cl)c4)n3)cc2)n1` gave VACV Venus inh 2%, VACV mCherry inh -13% and LASV entry inh -2%[46.1 µM].
Screening O=S1(=O)CCOCCCN1Cc1ccc(F)cc1 returned VACV Venus inh inconclusive and VACV mCherry inh -15%.
`COc1cc(=O)n2c(c1C(=O)NCc1ccco1)CCN(Cc1c(F)cccc1F)CC2` gave VACV Venus inh -15% and VACV mCherry inh inactive.
COc1ccc(CNC(=O)c2ccc3ccccc3n2)cc1 was read as Shiga inhibitor 63 and CHX counter 26*.
For COc1ccccc1C1CCN(C(=O)c2ccco2)CC1 the results were VACV Venus inh 6%, VACV mCherry inh inactive, LASV entry inh -5%, Marburg entry inh -4%[14.2 µM], Shiga inhibitor 11 and CHX counter 0.
O=C(Nc1ccc(-c2nc3c(ccc4ccccc43)o2)cc1)c1ccco1 was read as VACV Venus inh inconclusive, VACV mCherry inh -19%, LASV entry inh inconclusive, Marburg entry inh inconclusive, Shiga inhibitor 29 and CHX counter 26*.
Screening O=c1cc(NCCc2ccccc2)c2ccccc2o1 returned VACV Venus inh -18%, VACV mCherry inh -20%, Marburg entry inh -23%[46.1 µM], Shiga inhibitor 42* and CHX counter 24*.
O=C(O)c1ccc2c(c1)C(=O)N(c1nccs1)C2=O was read as VACV Venus inh -12%, VACV mCherry inh 2%, LASV entry inh 17%, Marburg entry inh -1%[46.1 µM], Shiga inhibitor 20 and CHX counter -4.
For CC(NS(=O)(=O)c1ccccc1[N+](=O)[O-])c1ccccn1 (configuration not stated) the results were VACV Venus inh -14% and VACV mCherry inh -3%.
COc1c(C)cc(C(O)c2ncc(-c3ccc(Cl)cc3)[nH]2)cc1C (configuration not stated) was read as VACV Venus inh -16% and VACV mCherry inh 11%.
COc1ccc(N2Nc3n[nH]c(N)c3N2)cc1 was read as LASV entry inh 21%, Marburg entry inh 24%, Shiga inhibitor 58* and CHX counter 43*.
Screening CCCCCc1cc(=O)oc2c(C(CCN3CCCC3)c3cc(OC)c(OC)c(OC)c3)c(OC)cc(OC)c12 (configuration not stated) returned VACV Venus inh 16µM*, VACV mCherry inh 14µM*, Shiga inhibitor -14 and CHX counter -14.
`Cc1c(-c2ccccc2)[nH]n2c(=O)c3c(nc12)CCCC3` gave VACV Venus inh -16%, VACV mCherry inh -13%, LASV entry inh 2%, Marburg entry inh inconclusive, Shiga inhibitor 44* and CHX counter 29*.
Screening O=C(CCS(=O)(=O)Cc1ccccc1)Nc1ncc([N+](=O)[O-])s1 returned VACV Venus inh inconclusive, VACV mCherry inh -23%, LASV entry inh 8%[46.1 µM], Marburg entry inh inconclusive, Shiga inhibitor 58* and CHX counter 39*.
`O=C(/C=C/c1ccccc1)NC(=S)Nc1ccccc1O` gave VACV Venus inh -18%, VACV mCherry inh inconclusive, LASV entry inh inconclusive, Marburg entry inh inconclusive, Shiga inhibitor 81* and CHX counter 33*.

High-throughput results: PubChem, National Center for Advancing Translational Sciences (NCATS)
